Activity calls are given as the source filed them. Calls come from the whole dose curve.
% is set by controls: 0 for no effect and ±100 for the full control effect; potency is the fitted concentration of half-maximal effect.

Chain of Acetylcholinesterase (Homo sapiens) (P22303 whole entry, looked up): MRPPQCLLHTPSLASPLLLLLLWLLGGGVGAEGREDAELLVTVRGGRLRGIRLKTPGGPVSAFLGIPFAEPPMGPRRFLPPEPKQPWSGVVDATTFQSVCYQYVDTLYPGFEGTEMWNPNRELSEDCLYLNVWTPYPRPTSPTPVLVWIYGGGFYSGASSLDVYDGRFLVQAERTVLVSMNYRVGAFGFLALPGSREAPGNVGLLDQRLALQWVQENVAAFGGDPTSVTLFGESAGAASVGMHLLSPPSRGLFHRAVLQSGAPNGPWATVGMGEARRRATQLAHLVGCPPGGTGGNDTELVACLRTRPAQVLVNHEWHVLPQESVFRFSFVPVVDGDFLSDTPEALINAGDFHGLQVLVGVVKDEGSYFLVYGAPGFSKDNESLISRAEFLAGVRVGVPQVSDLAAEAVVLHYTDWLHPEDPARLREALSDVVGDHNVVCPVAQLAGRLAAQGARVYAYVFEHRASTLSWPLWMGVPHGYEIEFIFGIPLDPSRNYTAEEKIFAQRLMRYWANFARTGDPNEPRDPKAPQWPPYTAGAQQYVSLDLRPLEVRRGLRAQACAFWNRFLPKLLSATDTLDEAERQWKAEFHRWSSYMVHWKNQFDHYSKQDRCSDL

This assay concerns the target Acetylcholinesterase (Homo sapiens) (UniProt P22303). In words: Acetylcholinesterase (AChE) small molecule antagonists: enzyme-based qHTS assay (AID 1347397). Note: nearly all actives have a fitted effect of over 55% in size. Particulars: Potency: AChE enzyme activity inhibition; outcome: AChE enzyme activity inhibition; series mostly up to 115 µM; activity change, negative = inhibition: at the top concentration. The source says: National Center for Advancing Translational Sciences [NCATS]
Division of Preclinical Innovation [DPI]
U.S. Environmental Protection Agency [EPA]
National Institutes of Environmental Health Sciences [NIEHS]
National Toxicology Program [NTP]
U.S. Food and Drug Administration [FDA]
Acetylcholinesterase (AChE) is the primary cholinesterase in the body that hydrolyzes a key neurotransmitter, acetylcholine. Inhibition of AChE activity can lead to neurotoxicity. The known inhibitors include organophosphorous pesticides (OP), chemical warfare agents, drugs, and various phytochemicals.
An enzyme-based assay with the recombinant human AChE and Amplite Colormetric acetylcholinesterase assay kit (AAT Bioquest, Sunnyvale, CA) was used to evaluate the chemicals in the Tox21 10K library that inhibit AChE activity. The assay uses 5, 5-dithiobis-(2-nitrobenzoic acid) (DTNB) to quantify the thiocholine produced from the hydrolysis of acetylthiocholine by AChE.
Tox21 Assay Protocol Summary:
For the enzyme-based AChE assay, recombinant human AChE (50 mU/mL) in 4 uL/well was dispensed into black, clear-bottom 1536-well plates using a Multidrop Combi dispenser (Thermo Scientific, MA). Then, 23 nL of compound or DMSO (vehicle control) was transferred into the assay plates by a Pintool Station (Wako Automation, CA). The plates were incubated for 30 min at room temperature, followed by the addition of 4 uL of colorimetric detection cocktail solution (DTNB, acetylthiocholine) into each well using a Flying Reagent Dispenser (Beckman Coulter, CA) and then 10 min incubation at room temperature.
(In general: In qHTS, concentration-response curves come from the screen itself.)
For the molecule `O=Cc1c2ccccc2c(Cl)c2ccccc12`, the “activity change, negative = inhibition” value is 0.273% [at 53 µM] (inactive).

For `O=C1O[C@H]([C@H](O)CO)C(O)=C1O`, the Potency result is “inactive”.

Take `C=C/C=C/C=C/CCCCC`: the activity change, negative = inhibition was 0.676% [at 23.6 µM] (inactive).

Take `CC(C)[C@H]1CC[C@@H](C)CC1=O`: the “activity change, negative = inhibition” value is 0.258% (inactive).

For `O=C1c2ccccc2C(=O)N1CCc1noc(-c2ccc(CN3CCCCCC3)s2)n1`, the Potency was 23.1 µM (active).

For the molecule `COc1cc(C(=S)N2CCOCC2)cc(OC)c1OC`, the “activity change, negative = inhibition” value was -1.21% [at 53 µM] (inactive).

Take `O=[N+]([O-])c1ccccc1CCO`: the “activity change, negative = inhibition” value was -0.142% (inactive).

On to `CC1=C(Br)C(=O)C(Br)=C/C1=C(/c1ccccc1S(=O)(=O)O)c1cc(Br)c(O)c(Br)c1C`, for which the “activity change, negative = inhibition” value was 1.19% [at 53 µM] (inactive).

Turning to `C[C@]12C=CC(=O)C=C1[C@@H](F)C[C@@H]1[C@@H]2[C@@H](O)C[C@@]2(C)[C@H]1CC[C@]2(O)C(=O)CO`, the “activity change, negative = inhibition” value was 0.463% [at 53 µM] (inactive).

For the molecule `C1CCCNCCC1`, the “activity change, negative = inhibition” value was 2.98% (inactive).

With `Cc1cc(C)c(O)c(C)c1`, the Potency entry was “inactive”.

For `CC(=O)Nc1ccc(/C=N/NC(N)=S)cc1`, the “activity change, negative = inhibition” value is -1.13% [at 53 µM] (inactive).

For `CC1CCCC(=O)C1=O` (stereo not given), the “activity change, negative = inhibition” value is 0.555% (inactive).

Consider `CC1=NN(c2ccc(C(=O)O)cc2)C(=O)C1`, for which the “activity change, negative = inhibition” value is 5.06% (inactive).

For the molecule `COc1cc(C(=S)N2CCOCC2)ccc1O`, the “activity change, negative = inhibition” value is 0.81% [at 53 µM] (inactive).

With `Cc1cc(=O)[nH]c(C(C)C)n1`, the Potency entry is “inactive”.

As for `C1CCN(CN2CCCCC2)CC1`, the “activity change, negative = inhibition” value is 0.824% (inactive).

Consider `CC(C)N=C(N)/N=C(\N)Nc1ccc(Cl)cc1`, for which the “activity change, negative = inhibition” value is -2.08% [at 53 µM] (inactive).

As to `Cc1c(C(=O)O)c(O)cc2c1C(=O)c1c(O)c([C@@H]3O[C@H](CO)[C@@H](O)[C@H](O)[C@H]3O)c(O)c(O)c1C2=O`, the Potency result was “inactive”.

As for `OCc1cccnc1`, the Potency result was “inactive”.

For the molecule `CC[C@H](C)COC(=O)/C=C/c1ccc(N=Cc2ccc(OC)cc2)cc1`, the “activity change, negative = inhibition” value was -2.04% (inactive).

For `CCCOC(=O)c1cc(O)c(O)c(O)c1`, the Potency result was “inactive”.

`CCOC(=O)CC(O)(CC(=O)OCC)C(=O)OCC`: the “activity change, negative = inhibition” value was 0.981% (inactive).

Turning to `CC(=O)c1ccc([N+](=O)[O-])cc1`, the “activity change, negative = inhibition” value was 2.73% (inactive).

Regarding `c1ccc(-c2ccccn2)nc1`, the “activity change, negative = inhibition” value is 0.71% (inactive).

Consider `CC(=O)CCC(=O)O`, for which the Potency entry is “inactive”.

As to `CCC(C)(CCC(C)C)C(=O)[O-].CCC(C)(CCC(C)C)C(=O)[O-].[Zn+2]` (stereo not given), the “activity change, negative = inhibition” value was 0.258% (inactive).

Turning to `C[C@]12CCC(=O)C=C1CC[C@@H]1[C@@H]2[C@@H](O)C[C@@]2(C)[C@H]1CC[C@]2(O)C(=O)CO`, the Potency result was “inactive”.

With `CN1CCC(OC(c2ccccc2)c2ccccc2)CC1`, the “activity change, negative = inhibition” value is 0.953% [at 53 µM] (inactive).

In the case of `CCN(C(=O)c1cc(C)cc(OC[C@H](C)Nc2ccncc2)c1)C(C)C`, the Potency is 22.2 µM (active).

On to `CCCCCCCCCCCO`, for which the Potency result is “inactive”.

Regarding `Cn1c(=O)c2[nH]c(Br)nc2n(C)c1=O`, the “activity change, negative = inhibition” value is -0.693% [at 53 µM] (inactive).

Turning to `CC(C)(C)CC(C)(C)c1ccc(O)c(-n2nc3ccccc3n2)c1`, the Potency result is “inactive”.

As to `Nc1ncnc2c1ncn2[C@@H]1O[C@H](COP(=O)(O)O)[C@@H](O)[C@H]1O`, the “activity change, negative = inhibition” value is 0.688% [at 53 µM] (inactive).

Take `Cc1cc2c(OCC(CNC(C)(C)C)OC(=O)c3ccccc3)cccc2[nH]1` (stereo not given): the “activity change, negative = inhibition” value was -0.978% [at 53 µM] (inactive).

As for `CCCCCCCCCC/C=C/C#N`, the “activity change, negative = inhibition” value was 0.55% (inactive).

Regarding `COC(C)(C)OC`, the “activity change, negative = inhibition” value is 1.09% (inactive).

For the molecule `C=CCNCC=C`, the Potency entry is “inactive”.

With `c1ccc2c(c1)Cc1ccccc1-2`, the Potency entry is “inactive”.

On to `O=C1C=CC(=O)O1`, for which the “activity change, negative = inhibition” value is -0.545% (inactive).

Source of the values: PubChem BioAssay (Tox21).
